Compounds with a hit are over-represented: about 2.7% of the library has one in this group of screens.
MPTP inh: permeability transition pore inhibition | isolated mouse mitochondria, Ca2+ swelling absorbance, 30 min | AID 602449 | 360,000 compounds, 1.4% hits | inhibition, % at 10 µM;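 active means inhibition of 50% or more, scaled per plate between neutral and stimulator controls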
H9c2 TAG inh: inhibitors of triacylglycerol accumulation. H9c2 cells, Nile Red lipid (TAG) fluorescence; cells loaded with 200 µM oleic acid. inhibition, % at 12.5 µM. 230,000 compounds, 0.66% hits. AID 651582;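 active means pattern-corrected inhibition of lipid staining of at least 50% with the nuclear-stain viability signal not falling by more than 50%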
NadD block: blocks S. aureus nicotinate mononucleotide adenylyltransferase. purified NadD enzyme, colorimetric absorbance read-out. inhibition, % at 20 µM. 360,000 compounds, 0.78% hits; in the data active means inhibition above about 26%
aDG glyco up: alpha-DG glycosylation activation; Pro5-aDG cells, alpha-DG glycosylation AlphaScreen (IIH6); 0% Pro5, 100% B10-LARGE cell signal; activation, % at 10 µM; 360,000 compounds, 0.22% hits; AID 624168;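 active means activation of at least 8% versus controls, or a plate z-score of at least 8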;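 further: Pro5 are CHO cells carrying HIG-tagged alpha-DG that lacks glycosylation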
Large screens that a line does not name were inactive; ! = not confirmed by another sample.

CCN1CCN(Cc2ccc(NC(=O)c3cc(NC(=O)c4cc(-c5ccc(OC)cc5)n[nH]4)cc(OC)c3)cc2C(F)(F)F)CC1	H9c2 TAG inh 69
CCN=c1scc(C)n1/N=C/c1cc(Br)c(O)c(OC)c1	NadD block 35
COc1ccc(C2Nc3cccc4cccc(c34)N2)cc1Br	NadD block 49.2 (no result: H9c2 TAG inh)
O=C(N/N=C/c1cccc2nccnc12)c1ccccc1O	none
COc1ccccc1CNC(=O)COC(=O)C1=COCCO1	none
COc1ccc(S(=O)(=O)N2CCOCC2)cc1NC(=O)CCCSc1ccccc1	none
COc1cc(NCCCC(C)N)c2ncccc2c1 (configuration not stated)	none (no result: H9c2 TAG inh)
CCOc1ccc(-c2ccc(/C=C3/C(=N)N4C(C)=CSC4=NC3=O)o2)c([N+](=O)[O-])c1	NadD block 32.3 (no result: H9c2 TAG inh)
C=Cc1c(C)c2cc3[nH]c(cc4nc(cc5nc(cc1[nH]2)C(C)=C5CCC(=O)O)C(CCC(=O)O)=C4C)c(C)c3C=C	aDG glyco up 73.0
O=C1NC(=Nc2ccccc2)S/C1=C\c1cccn1-c1ccccc1	NadD block 37.9
Cc1ccc(CNC(=O)C2CCC(=O)N(Cc3ccc(Cl)cc3)C2)cc1F (configuration not stated)	none
Cc1ccc2c(COC(=O)CNC(=O)c3ccco3)cc(=O)oc2c1C	none
Cn1c(=N)n(CC(=O)c2ccc(Br)s2)c2ccccc21	aDG glyco up 13
C[C@H](CO)N1C[C@H](C)[C@@H](CN(C)S(=O)(=O)c2cccs2)Oc2c(NC(=O)Nc3ccccc3)cccc2C1=O	none
CCN1CCN(Cc2ccc(NC(=O)c3cc(NC(=O)C4=NN(c5ccccc5)C(=O)C4)cc(OC)c3)cc2C(F)(F)F)CC1	NadD block 33
C/C(=C\c1ccccc1F)C1Nc2cccc3cccc(c23)N1	none (no result: H9c2 TAG inh)
COc1ccccc1-c1cnc(C(O)c2cc(C)ccc2C)[nH]1 (configuration not stated)	none
O=C(N/N=C/c1cc([N+](=O)[O-])ccc1O)c1cccc(NC(=O)c2cccc(Cl)c2)c1	NadD block 63.1 (no result: H9c2 TAG inh)
COc1ccc2nc3cc(Cl)ccc3c(Nc3ccc(O)c(CN4CCN(C)CC4)c3)c2c1	H9c2 TAG inh 54.4
CC(C)(C)NC(=O)C(c1cc2ccccc2o1)n1c(=O)c(-c2ccccc2)nc2ccccc21 (configuration not stated)	none (no result: H9c2 TAG inh, NadD block)
Oc1ccc(N=Nc2ccc3c(c2)OCCO3)c2ncccc12	H9c2 TAG inh 78.5, NadD block 27.2
CC1CCN(C(=O)c2[nH]cnc2C(=O)N2CCN(c3ccccc3)CC2)CC1	none
CC(Sc1nnc(NC2CC2)s1)C(=O)Nc1ccc(N2CCOCC2)cc1 (configuration not stated)	none
Cc1[nH]c2ccccc2c1/C=N/Nc1nc2ccccc2[nH]1	H9c2 TAG inh 64
CC(C)(C)c1cc(CCC(=O)N2CCNCC2)c(C(C)(C)C)cc1O	H9c2 TAG inh 55
Cc1cccc(N=Nc2ccc(O)c3ncccc23)c1	H9c2 TAG inh 82.4
COc1ccc(NS(=O)(=O)c2cccc(NC(=O)CCC(=O)c3cccs3)c2)cc1	none (no result: H9c2 TAG inh)
CCCCCCCCCCCC1=C(O)C(=O)C=C(O)C1=O	NadD block 37 (no result: H9c2 TAG inh)
CC(C)(C)NC(=O)COc1ccc2oc3c(c2c1)CCCC3	none (no result: H9c2 TAG inh)
COc1ccc(C2NC(=O)c3ccccc3N2)cc1OC (configuration not stated)	none
O=C(N/N=C/c1cccc2cccnc12)c1ccccc1O	H9c2 TAG inh 65
CCCC1NC(C(=O)O)Cc2c1[nH]c1ccccc21 (configuration not stated)	none
CCOC(=O)C1CC2=C(CCCC2=O)N(Cc2ccccc2)C1=O (configuration not stated)	none
CC(O)c1cccc(-c2ccc(CN3C[C@]4(CO)O[C@@H](CO)C[C@@H]4S3(=O)=O)cc2)c1 (some centres not stated)	none
O=C(CN1CCN(S(=O)(=O)c2ccccc2F)CC1)N1CCc2ccccc2C1	none
COc1ccc(Nc2nc(N3CCCCC3)c3ccccc3n2)cc1	none
O=C(Nc1cc([N+](=O)[O-])ccc1Cl)C(Sc1ccccc1)c1ccccc1 (configuration not stated)	none (no result: H9c2 TAG inh)
Cc1cc(-c2csc(NCc3ccccc3)n2)c(C)n1C	NadD block 42.4
Cc1ccc(C)c(N=Nc2ccc(O)c3ncccc23)c1	H9c2 TAG inh 108.3
COc1ccc(CNC(=O)Cn2nc(C(F)(F)F)c(Br)c2C)cc1	none (no result: H9c2 TAG inh)
COC(=O)c1ccc(C2Nc3cccc4cccc(c34)N2)cc1	NadD block 40.4
O=C(c1cc(COc2c(F)cccc2F)on1)N(Cc1ccccc1)CC1CC1	none (no result: H9c2 TAG inh)
CC(=O)Nc1ccc(NC(=O)c2cc([N+](=O)[O-])cc([N+](=O)[O-])c2)cc1	none
COc1ccc(/C=C/C(=O)c2cc(F)ccc2OC(=O)c2ccccc2OC)cc1OC	H9c2 TAG inh 56
CCc1ccc2c(c1)C1(NN=C(c3cccc4ccccc34)S1)C(=O)N2 (configuration not stated)	NadD block 34.5
COC1=CC(=O)C(O)=C(CCCCCCC/C=C/CCCCCCCC2=C(O)C(=O)C=C(OC)C2=O)C1=O	NadD block 51 (no result: H9c2 TAG inh)
COC(=O)/C(=N\OCc1ccc(C#N)cc1)c1c(C)nn(C)c1C	none (no result: H9c2 TAG inh)
Cc1ccc(S(=O)(=O)/N=C2\C=C(Nc3cccc(C(=O)O)c3)C(=O)c3ccccc32)c(C)c1	none (no result: H9c2 TAG inh)
O=C(N/N=C/c1ccc2c(c1)OCO2)c1sc2cc(Cl)ccc2c1Cl	none (no result: H9c2 TAG inh)
CCCCS(=O)(=O)/C=C\C1C2C=CC(C2)C1S(=O)(=O)CCCC (configuration not stated)	none
CCOC(=O)c1cnn(-c2ccccc2)c1N	none (no result: H9c2 TAG inh)
Cc1ccc(Cn2c(=N)n(CC(=O)c3ccccc3)c3ccccc32)cc1	aDG glyco up 12
Cc1cc(N)ccc1N1CCCC1	NadD block 70.0
CC(=O)Nc1ccc(S(=O)(=O)Oc2cccc(N3C(=O)C4CC=CCC4C3=O)c2)cc1 (configuration not stated)	none
O=C(C#Cc1ccccc1)c1ccccc1	H9c2 TAG inh 63.9
CC(=O)Nc1ccc(Sc2ccc([N+](=O)[O-])o2)cc1	H9c2 TAG inh 63
CCOC(=O)C1=C(C)N(C[C@@H]2CC[C@@H](Cc3ccc(-c4ccccc4)cc3)O2)C(=O)NC1c1ccc(C(F)(F)F)cc1 (some centres not stated)	none
CC(=O)NC(NC(=S)Nc1ccc(S(N)(=O)=O)cc1)C(Cl)(Cl)Cl (configuration not stated)	none
COc1cc(C2Nc3cccc4cccc(c34)N2)cc(OC)c1O	NadD block 31.7 (no result: H9c2 TAG inh)
c1cc2c(cc1Nc1nc(-c3ccc4c(c3)OCO4)cs1)OCCO2	NadD block 40.2
O=C(Cc1ccccn1)c1ccncc1	none
O=C(Nc1ccccc1Br)C(=O)N1CCCC1	none (no result: H9c2 TAG inh)
Cc1ccc(CNC(=O)c2ccc(Cl)c(S(=O)(=O)N3CCCCC3)c2)cc1	none
CN(C)S(=O)(=O)c1ccc(NC(=O)CSc2ncnc3ccccc23)cc1	none (no result: H9c2 TAG inh)

Compound activity: PubChem, Sanford-Burnham Center for Chemical Genomics
